PubChem BioAssay (Tox21)
Records with an inconclusive call do not appear. The source made the active and inactive calls. Unless noted, the call rests on the fitted dose curve; in most records, active means well fitted curve in the direction sought with a large enough effect in the repeat runs; inconclusive means weak or mixed curves; inactive means no such curve, though single readings can be large; an effect the other way counts as inactive or inconclusive.

Legend:
[1] = qHTS assay for small molecule agonists of the p53 signaling pathway (AID 651631; calls by dose curve; further: nearly all actives have a fitted effect of over 15% in size)
How it was run: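 We treat p53RE-bla HCT-116 cells with compounds for 16 h at 37 °C, add LiveBLAzer B/G FRET substrate for 2 h at room temperature, and measure fluorescence intensity.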

[2] = qHTS assay for small molecule agonists of the p53 signaling pathway - cell viability (AID 651633; calls by dose curve;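 further: p53RE-bla HCT reporter cells with a stable beta-lactamase p53 reporter; series mostly up to about 83 µM; nearly all actives have a fitted effect of over 30% in size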)
How it was run: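 p53RE-bla cells were treated with compound for 16 hours at 37 C. Cytotoxicity was then measured as CellTiter-Glo luminescence after 30 min at room temperature.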

[3] = qHTS assay for small molecules that induce genotoxicity in human embryonic kidney cells expressing luciferase-tagged ATAD5 - cell viability (AID 651634; calls by dose curve; further: nearly all actives have a fitted effect of over 25% in size)
How it was run: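 After 15.5 hr incubation with compound at 37C, 5% CO2, HEK293T ATAD5-luciferase cells received CellTiter-Fluor reagent; fluorescence intensity was quantified following 30 min at 37C.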

[4] = qHTS assay for small molecule disruptors of the mitochondrial membrane potential - cell viability (AID 720634; calls by dose curve;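 further: human HepG2 liver cancer cells; series mostly up to about 83 µM; nearly all actives have a fitted effect of over 20% in size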)
How it was run: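 ATP-based luminescent viability readout (CellTiter-Glo, 30 min, room temperature) in HepG2 cells multiplexed with the m-MPI membrane potential dye; compound exposure lasted 1 hr at 37 C.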

[5] = qHTS assay for small molecule disruptors of the mitochondrial membrane potential (AID 720635)
How it was run: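 HepG2 cells exposed to compound 1 hr at 37C, then Mito-MPS dye 30 min. Ratio read of aggregate (540/590 nm) versus monomer (490/535 nm) fluorescence.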

[6] = qHTS assay to test for compound auto fluorescence at 590 nm (red) in HepG2 cells (AID 720674)
How it was run: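 Fluorescence at 590 nm emission following 540 nm excitation was recorded from HepG2 wells one hour after compound transfer, with DMSO-only wells as vehicle and Rose Bengal sodium equivalency as the scale.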

[7] = qHTS assay to test for compound auto fluorescence at 535 nm (green) in HepG2 cells (AID 720675)
[8] = qHTS assay to test for compound auto fluorescence at 460 nm (blue) in HEK293 cells (AID 720678)
How it was run: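 Blue-channel (Ex/Em 405/460 nm) intensity measured in HEK293 cultures after overnight compound exposure at 37C; signal expressed relative to triamterene. Cells plated 2,000 per well in 10% dialyzed FBS medium and allowed 4-5 hr to attach.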

[9] = qHTS assay to test for compound auto fluorescence at 590 nm (red) in HEK293 cells (AID 720679)
How it was run: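 Red-channel autofluorescence (Ex/Em 540/590 nm; Rose Bengal sodium reference) was measured after overnight 37C, 5% CO2 exposure of attached HEK293 cells, 2,000 per well in medium with 10% dialyzed FBS.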

[10] = qHTS assay for small molecules that induce genotoxicity in human embryonic kidney cells expressing luciferase-tagged ATAD5 (AID 651632); further: nearly all actives have a fitted effect of over 15% in size
How it was run: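 Quantitative HTS in HEK293T expressing luciferase-tagged ATAD5, whose levels rise upon DNA damage. Exposure ran 16 hr at 37C and 5% CO2, with luminescence read 30 min after Amplite addition at room temperature.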
On the % scale 0 is the no-effect control and ±100 the full control effect.

CCOc1cccc(N)c1
inactive: outcome [1] | outcome [2] | Potency [3] | outcome [4] | Potency [5] | outcome [6] | outcome [7] | outcome [8] | outcome [9]

CCCCOCCOC(=O)COc1ccc(Cl)cc1Cl
inactive: outcome [1] | Potency [3] | outcome [4] | outcome [6] | outcome [7] | outcome [8] | outcome [9]

CCCCOC(=O)C(C)O (stereo not given)
inactive: outcome [1] | outcome [2] | Potency [3] | outcome [4] | Potency [5] | outcome [6] | outcome [7] | outcome [8] | outcome [9]

CC(N)CCCC(C)(C)O (stereo not given)
inactive: outcome [1] | outcome [2] | Potency [3] | Potency [5] | outcome [6] | outcome [7] | outcome [8] | outcome [9]

CC12CCC(C1)C(C)(C)C2O (stereo not given)
inactive: outcome [10] | outcome [2] | Potency [3] | outcome [4] | Potency [5] | outcome [6] | outcome [7] | outcome [8] | outcome [9]

COc1cc2c(cc1OC)C(=O)C(CC1CCN(Cc3ccccc3)CC1)C2 (stereo not given)
inactive: outcome [10] | outcome [2] | Potency [3] | outcome [4] | Potency [5] | outcome [6] | outcome [7] | outcome [8] | outcome [9]

CCC(C)OC(C)CC (stereo not given)
inactive: outcome [10] | outcome [2] | Potency [3] | outcome [4] | Potency [5] | outcome [6] | outcome [7] | outcome [8] | outcome [9]

O=C[O][Al]([O]C=O)[O]C=O
inactive: outcome [1] | outcome [4] | outcome [6] | outcome [7] | outcome [8] | outcome [9]

CN1CCOC(c2ccccc2)c2ccccc2C1 (stereo not given)
inactive: outcome [1] | outcome [2] | Potency [3] | fluorescence, relative to Rose Bengal [6] -0.228% [at 18.6 µM] | fluorescence, % of fluorescein control [7] 0.0561% [at 18.6 µM] | fluorescence, % of triamterene [8] -0.11% [at 18.6 µM] | fluorescence, % of fluorescent control [9] 0.0791% [at 18.6 µM]

O=[N+]([O-])c1c(Cl)cc(Cl)cc1Cl
inactive: outcome [1] | outcome [2] | Potency [5] | outcome [6] | outcome [7] | outcome [8] | outcome [9]

NCc1ccc(S(N)(=O)=O)cc1
inactive: outcome [1] | outcome [2] | Potency [3] | outcome [4] | Potency [5] | fluorescence, relative to Rose Bengal [6] -0.36% [at 18.6 µM] | fluorescence, % of fluorescein control [7] -0.119% [at 18.6 µM] | fluorescence, % of triamterene [8] 0.204% [at 18.6 µM] | fluorescence, % of fluorescent control [9] -0.0605% [at 18.6 µM]

COC(=O)CCCCC(=O)O
inactive: outcome [1] | outcome [2] | outcome [4] | outcome [6] | outcome [7] | outcome [8] | outcome [9]

O=Cc1cc2ccccc2o1
inactive: outcome [1] | outcome [2] | outcome [4] | Potency [5] | outcome [6] | outcome [7] | outcome [8] | outcome [9]

CCOC(CN1CCN(CC(C)C(=O)c2ccccc2)CC1)c1ccccc1 (stereo not given)
inactive: outcome [1] | outcome [2] | Potency [3] | Potency [5] | outcome [6] | outcome [7] | outcome [8] | outcome [9]

Cn1nnc2c(C(N)=O)ncn2c1=O
inactive: outcome [1] | outcome [2] | outcome [4] | Potency [5] | outcome [6] | outcome [7] | outcome [8] | outcome [9]

COC(=O)c1ccccc1C(=O)O
inactive: outcome [10] | outcome [2] | Potency [3] | outcome [4] | Potency [5] | outcome [6] | outcome [7] | outcome [8] | outcome [9]

C=C(C)C1CC=C(C)C(=O)C1 (stereo not given)
inactive: outcome [10] | outcome [2] | Potency [3] | outcome [4] | outcome [6] | outcome [7] | outcome [8] | outcome [9]

C[C@]12CCC(=O)C=C1CC[C@H]1[C@@H]3CC[C@](O)(C(=O)CO)[C@@]3(C)C[C@H](O)[C@@]12F
inactive: outcome [10] | outcome [2] | Potency [3] | outcome [4] | Potency [5] | outcome [6] | outcome [7] | outcome [8] | outcome [9]

Cc1ccc(C(=O)O)cc1[N+](=O)[O-]
inactive: outcome [10] | outcome [2] | Potency [3] | outcome [4] | Potency [5] | outcome [6] | outcome [7] | outcome [8] | outcome [9]

O=NN(CCCl)C(=O)NC1CCCCC1
inactive: outcome [10] | outcome [2] | Potency [3] | outcome [4] | Potency [5] | outcome [6] | outcome [7] | outcome [8] | outcome [9]

CC(C)(CO)C(O)C(=O)NCCCO (stereo not given)
inactive: outcome [10] | outcome [2] | Potency [3] | outcome [4] | Potency [5] | outcome [6] | outcome [7] | outcome [8] | outcome [9]

O=C(CCCCC(=O)Nc1c(I)cc(I)c(C(=O)O)c1I)Nc1c(I)cc(I)c(C(=O)O)c1I
inactive: outcome [10] | outcome [2] | Potency [3] | outcome [4] | Potency [5] | outcome [6] | outcome [7] | outcome [8] | outcome [9]

Fc1ccccc1
inactive: outcome [10] | outcome [2] | Potency [3] | outcome [4] | outcome [6] | outcome [7] | outcome [8] | outcome [9]

CCCCCC(C)O (stereo not given)
inactive: outcome [10] | outcome [2] | Potency [3] | outcome [4] | Potency [5] | outcome [6] | outcome [7] | outcome [8] | outcome [9]

OC1OCCOC1O (stereo not given)
inactive: outcome [10] | outcome [2] | Potency [3] | outcome [4] | outcome [6] | outcome [7] | outcome [8] | outcome [9]

CO[C@@]1(NC(=O)Cc2cccs2)C(=O)N2C(C(=O)O)=C(COC(N)=O)CS[C@@H]21
inactive: outcome [10] | outcome [2] | Potency [3] | outcome [4] | Potency [5] | outcome [6] | outcome [7] | outcome [8] | outcome [9]

C=C(C)[C@@H]1CC=C(C)C(=O)C1
inactive: outcome [10] | outcome [2] | Potency [3] | outcome [4] | outcome [6] | outcome [7] | outcome [8] | outcome [9]

O=C1CCC(=O)N1Cl
inactive: outcome [10] | outcome [2] | Potency [3] | outcome [4] | outcome [6] | outcome [7] | outcome [8] | outcome [9]

C/C=C(\C)C(C)=O
inactive: outcome [10] | outcome [2] | Potency [3] | outcome [4] | outcome [6] | outcome [7] | outcome [8] | outcome [9]

N#Cc1ccccc1O
inactive: outcome [10] | outcome [2] | Potency [3] | outcome [4] | outcome [6] | outcome [7] | outcome [8] | outcome [9]

CC1CC(=O)CC(C)(C)C1 (stereo not given)
inactive: outcome [10] | outcome [2] | Potency [3] | outcome [4] | outcome [6] | outcome [7] | outcome [8] | outcome [9]

O=C=NCC1CCCC(CN=C=O)C1 (stereo not given)
inactive: outcome [10] | outcome [2] | Potency [3] | outcome [4] | outcome [6] | outcome [7] | outcome [8] | outcome [9]

CN(C)CCCO[C@@H]1[C@H]2OC(C)(C)O[C@H]2O[C@@H]1C(O)CO (stereo not given in full)
inactive: outcome [10] | outcome [2] | Potency [3] | outcome [4] | Potency [5] | outcome [6] | outcome [7] | outcome [8] | outcome [9]

CCC/C=C(\C=O)CC
inactive: outcome [10] | outcome [2] | Potency [3] | Potency [5] | outcome [6] | outcome [7] | outcome [8] | outcome [9]

CC(C)Cn1cnc2c1c(=O)n(C)c(=O)n2C
inactive: outcome [10] | outcome [2] | Potency [3] | outcome [4] | Potency [5] | outcome [6] | outcome [7] | outcome [8] | outcome [9]

CCNC(=O)NCc1cccc(Cl)c1
inactive: outcome [10] | outcome [2] | Potency [3] | Potency [5] | outcome [6] | outcome [7] | outcome [8] | outcome [9]

C=Cc1ccc(C(C)(C)C)cc1
inactive: outcome [10] | outcome [2] | Potency [3] | outcome [6] | outcome [7] | outcome [8] | outcome [9]

CCCC(=O)OC/C=C(\C)CCC=C(C)C
inactive: outcome [10] | outcome [2] | Potency [3] | outcome [4] | outcome [6] | outcome [7] | outcome [8] | outcome [9]

CCC(C)C(C)=O (stereo not given)
inactive: outcome [10] | outcome [2] | Potency [3] | outcome [6] | outcome [7] | outcome [8] | outcome [9]
